Measured values from the supplement of paper PMC10849652.
About 7,900 targets were measured; listed, in parts, are those with a hit and a random draw of the rest. About 0.6% of all pairs of compound and target were hits.

How the values were obtained:
Experiment in all cases: log2 fold change, soluble protein after heating vs DMSO (PISA); higher = thermal stabilisation; K562 cells, 10 uM, 30 min; active = over 0.2 and 3.5 SD of the protein, either way, in both replicates (recomputed)
[1] = compound: CS(=O)(=O)c1ccc(-c2cnc(N)c(C(=O)Nc3ccccc3)n2)cc1
Method in brief: (§1)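 Values are thermal stability changes relative to control samples and are taken from duplicates. They are stated as log2 fold changes. Before quantification by TMTpro 16plex LC-MS/MS with equalised channel sums, K562 cells at 2×10^6 cells/mL were treated with 10 μM compound for 30 min, heated in aliquots for 3 min across 48°C-58°C, pooled, extracted in PBS with 0.5% NP-40 at 4°C, and centrifuged at 21,000xg for 90 min to give the soluble supernatant.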

crizotinib = compound: C[C@@H](Oc1cc(-c2cnn(C3CCNCC3)c2)cnc1N)c1c(Cl)ccc(F)c1Cl [crizotinib]
Method in brief: as §1

[2] = compound: C[C@@H]1COCCN1C2=NC(=NC(=C2)C3(CC3)S(=O)(=O)C)C4=C5C=CNC5=CC=C4
Method in brief: as §1

[3] = compound: C[C@H](C1=CC=C(C=C1)C(=O)NC2=C3C=CNC3=NC=C2)N
Method in brief: as §1

duvelisib = compound: C[C@H](Nc1ncnc2nc[nH]c12)c1cc2cccc(Cl)c2c(=O)n1-c1ccccc1 [duvelisib]
Method in brief: as §1

gandotinib = compound: Cc1cc(Nc2cc(CN3CCOCC3)c3nc(C)c(Cc4ccc(Cl)cc4F)n3n2)n[nH]1 [gandotinib]
Method in brief: as §1

tozasertib = compound: Cc1cc(Nc2cc(N3CCN(C)CC3)nc(Sc3ccc(NC(=O)C4CC4)cc3)n2)n[nH]1 [tozasertib]
Method in brief: as §1

[4] = compound: Cc1cc(SCc2sc(-c3ccc(C(F)(F)F)cc3)nc2C)ccc1OCC(=O)O
Method in brief: as §1

doramapimod = compound: Cc1ccc(-n2nc(C(C)(C)C)cc2NC(=O)Nc2ccc(OCCN3CCOCC3)c3ccccc23)cc1 [doramapimod]
Method in brief: as §1

ispinesib = compound: Cc1ccc(C(=O)N(CCCN)[C@@H](c2nc3cc(Cl)ccc3c(=O)n2Cc2ccccc2)C(C)C)cc1 [ispinesib]
Method in brief: as §1

bafetinib = compound: Cc1ccc(NC(=O)c2ccc(CN3CC[C@H](N(C)C)C3)c(C(F)(F)F)c2)cc1Nc1nccc(-c2cncnc2)n1 [bafetinib]
Method in brief: as §1

[5] = compound: Cc1cccc(CC(=O)N2CCc3c2ccc(-c2cn(C)c4ncnc(N)c24)c3F)n1
Method in brief: as §1

nilotinib = compound: Cc1cn(-c2cc(NC(=O)c3ccc(C)c(Nc4nccc(-c5cccnc5)n4)c3)cc(C(F)(F)F)c2)cn1 [nilotinib]
Method in brief: as §1

[6] = compound: Cc1nc(Nc2n[nH]c3c2CN(C(=O)N[C@H](CN(C)C)c2ccccc2)C3(C)C)c2sccc2n1
Method in brief: as §1

dasatinib = compound: Cc1nc(Nc2ncc(C(=O)Nc3c(C)cccc3Cl)s2)cc(N2CCN(CCO)CC2)n1 [dasatinib]
Method in brief: as §1

[7] = compound: Cc1ncc(-c2ccnc(Nc3ccc(S(C)(=O)=O)cc3)n2)n1C(C)C
Method in brief: as §1

[8] = compound: Cn1cc(-c2ccc3c(c2)CCN3C(=O)Cc2cccc(C(F)(F)F)c2)c2c(N)ncnc21
Method in brief: as §1

[9] = compound: Cn1cc(-c2ccc3nnc(C(F)(F)c4ccc5ncccc5c4)n3n2)cn1
Method in brief: as §1

tipifarnib = compound: Cn1cncc1[C@@](N)(c1ccc(Cl)cc1)c1ccc2c(c1)c(-c1cccc(Cl)c1)cc(=O)n2C [tipifarnib]
Method in brief: as §1

mubritinib = compound: FC(F)(F)c1ccc(/C=C/c2nc(COc3ccc(CCCCn4ccnn4)cc3)co2)cc1 [mubritinib]
Method in brief: as §1

Measured: log2 fold change

INPP5B (UniProt P32019)
UniProt P32019, sequence (P32019 whole entry, looked up): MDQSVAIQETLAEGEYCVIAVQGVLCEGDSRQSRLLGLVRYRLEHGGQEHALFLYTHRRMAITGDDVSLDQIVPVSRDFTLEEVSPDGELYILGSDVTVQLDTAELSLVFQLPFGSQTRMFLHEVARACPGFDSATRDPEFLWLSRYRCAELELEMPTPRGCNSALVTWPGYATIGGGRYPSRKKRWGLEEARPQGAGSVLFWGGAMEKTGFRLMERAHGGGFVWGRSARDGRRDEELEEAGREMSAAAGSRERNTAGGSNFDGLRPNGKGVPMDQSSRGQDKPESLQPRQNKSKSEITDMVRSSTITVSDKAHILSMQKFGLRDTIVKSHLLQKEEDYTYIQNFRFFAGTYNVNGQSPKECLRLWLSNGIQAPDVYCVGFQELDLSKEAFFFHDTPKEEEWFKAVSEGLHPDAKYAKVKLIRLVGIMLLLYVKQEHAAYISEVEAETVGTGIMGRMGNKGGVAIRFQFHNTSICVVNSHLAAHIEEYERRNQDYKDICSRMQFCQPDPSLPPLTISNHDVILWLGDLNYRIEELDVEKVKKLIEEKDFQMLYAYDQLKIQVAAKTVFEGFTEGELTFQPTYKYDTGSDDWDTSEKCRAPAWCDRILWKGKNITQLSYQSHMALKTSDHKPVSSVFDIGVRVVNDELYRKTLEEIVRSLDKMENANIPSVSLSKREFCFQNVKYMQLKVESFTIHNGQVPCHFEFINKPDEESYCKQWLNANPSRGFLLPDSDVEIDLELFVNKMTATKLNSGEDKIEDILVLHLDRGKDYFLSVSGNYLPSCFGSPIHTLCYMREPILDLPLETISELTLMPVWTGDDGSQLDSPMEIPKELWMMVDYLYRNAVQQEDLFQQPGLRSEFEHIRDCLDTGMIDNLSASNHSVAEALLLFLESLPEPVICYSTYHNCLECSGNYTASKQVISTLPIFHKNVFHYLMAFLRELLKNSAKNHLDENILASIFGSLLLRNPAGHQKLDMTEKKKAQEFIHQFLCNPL
inactive: [1] 0.057 | crizotinib -0.096 | [2] -0.02 | [3] 0.042 | duvelisib -0.045 | gandotinib 0.017 | tozasertib 0.151 | [4] 0.029 | doramapimod 0.095 | ispinesib -0.005 | bafetinib 0.103 | [5] -0.059 | nilotinib -0.077 | [6] 0.001 | dasatinib -0.111 | [7] 0.014 | [8] -0.005 | [9] -0.032 | tipifarnib 0.072 | mubritinib 0.018

IGF2R (UniProt P11717)
inactive: [1] 0.031 | [2] -0.035 | [3] -0.035 | duvelisib 0.048 | gandotinib 0.017 | tozasertib 0.025 | [4] 0.019 | doramapimod -0.01 | ispinesib -0.115 | [5] 0.021 | nilotinib -0.02 | [6] -0.087 | dasatinib -0.023 | [7] 0.021 | [8] 0 | [9] 0.023 | tipifarnib 0.045 | mubritinib 0.003
active: crizotinib -0.871 | bafetinib -0.338

LDLR (UniProt P01130)
UniProt P01130, sequence (P01130 whole entry, looked up): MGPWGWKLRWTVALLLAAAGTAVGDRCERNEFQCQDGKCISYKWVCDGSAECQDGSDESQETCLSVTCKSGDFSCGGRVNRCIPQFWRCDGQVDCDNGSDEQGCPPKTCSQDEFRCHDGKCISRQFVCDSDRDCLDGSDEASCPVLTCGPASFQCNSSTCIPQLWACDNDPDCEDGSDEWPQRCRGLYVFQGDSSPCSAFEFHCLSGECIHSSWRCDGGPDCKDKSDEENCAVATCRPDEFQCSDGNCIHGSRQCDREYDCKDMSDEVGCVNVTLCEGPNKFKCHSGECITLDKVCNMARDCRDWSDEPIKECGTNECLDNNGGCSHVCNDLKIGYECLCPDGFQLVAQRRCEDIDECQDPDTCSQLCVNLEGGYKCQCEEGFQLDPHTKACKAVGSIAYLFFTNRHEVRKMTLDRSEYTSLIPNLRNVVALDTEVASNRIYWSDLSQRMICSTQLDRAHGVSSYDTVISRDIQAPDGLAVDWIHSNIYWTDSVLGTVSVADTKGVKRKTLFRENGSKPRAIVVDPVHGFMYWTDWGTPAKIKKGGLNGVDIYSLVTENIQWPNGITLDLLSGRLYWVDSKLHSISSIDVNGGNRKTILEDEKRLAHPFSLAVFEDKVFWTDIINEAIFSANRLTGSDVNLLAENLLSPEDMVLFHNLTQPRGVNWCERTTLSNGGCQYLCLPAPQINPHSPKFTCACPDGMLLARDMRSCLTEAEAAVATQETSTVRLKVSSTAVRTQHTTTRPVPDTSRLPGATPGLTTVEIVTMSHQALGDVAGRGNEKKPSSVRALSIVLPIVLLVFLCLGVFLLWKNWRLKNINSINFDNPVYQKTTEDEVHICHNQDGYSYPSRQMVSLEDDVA
active: crizotinib -0.363
inactive: [1] -0.005 | [2] -0.05 | [3] -0.045 | duvelisib -0.05 | gandotinib -0.038 | tozasertib -0.088 | [4] -0.094 | doramapimod -0.017 | ispinesib -0.052 | bafetinib 0.005 | [5] -0.029 | nilotinib 0.041 | [6] -0.027 | dasatinib 0.056 | [7] -0.064 | [8] 0.013 | [9] 0.029 | tipifarnib 0.097 | mubritinib -0.082

MARK3 (UniProt P27448)
UniProt P27448, sequence (P27448 whole entry, looked up): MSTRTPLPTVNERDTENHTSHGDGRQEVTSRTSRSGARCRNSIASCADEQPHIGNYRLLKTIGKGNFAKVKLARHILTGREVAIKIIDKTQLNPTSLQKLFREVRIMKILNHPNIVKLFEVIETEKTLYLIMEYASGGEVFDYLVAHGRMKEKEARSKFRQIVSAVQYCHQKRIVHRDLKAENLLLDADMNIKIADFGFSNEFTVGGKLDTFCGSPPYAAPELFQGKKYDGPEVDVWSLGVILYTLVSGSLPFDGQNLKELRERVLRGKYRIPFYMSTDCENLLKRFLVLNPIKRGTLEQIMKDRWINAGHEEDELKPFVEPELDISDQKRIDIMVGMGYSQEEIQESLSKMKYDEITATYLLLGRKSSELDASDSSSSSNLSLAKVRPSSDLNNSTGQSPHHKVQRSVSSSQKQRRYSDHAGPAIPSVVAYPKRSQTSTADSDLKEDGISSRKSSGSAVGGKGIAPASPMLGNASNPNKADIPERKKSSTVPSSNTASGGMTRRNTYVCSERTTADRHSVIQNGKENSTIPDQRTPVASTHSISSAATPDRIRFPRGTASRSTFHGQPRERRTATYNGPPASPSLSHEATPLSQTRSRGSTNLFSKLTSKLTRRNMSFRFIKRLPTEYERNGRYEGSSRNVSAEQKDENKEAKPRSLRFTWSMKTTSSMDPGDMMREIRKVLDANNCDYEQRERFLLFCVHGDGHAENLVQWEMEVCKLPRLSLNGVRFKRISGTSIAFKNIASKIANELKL
active: crizotinib -0.394 | [6] -0.718
inactive: [1] -0.042 | [2] -0.039 | [3] 0.063 | duvelisib -0.013 | gandotinib -0.194 | tozasertib -0.187 | [4] 0.089 | doramapimod 0.073 | ispinesib -0.173 | bafetinib 0.033 | [5] 0.108 | nilotinib -0.125 | dasatinib -0.104 | [7] -0.11 | [8] -0.062 | [9] -0.046 | tipifarnib -0.013 | mubritinib -0.075

MAPK14 (UniProt Q16539)
inactive: [1] 0.023 | crizotinib -0.062 | [3] 0.018 | duvelisib -0.129 | gandotinib -0.099 | tozasertib -0.066 | [4] 0.015 | ispinesib -0.069 | [5] -0.092 | [6] 0.123 | [7] 0.071 | [8] 0.107 | [9] 0.014 | tipifarnib -0.102 | mubritinib 0
active: bafetinib 1.65 | nilotinib 1.68 | dasatinib 1.05

MAPK14 isoform 2 (UniProt Q16539)
inactive: [1] 0.087 | crizotinib -0.062 | [2] -0.018 | [3] -0.013 | duvelisib -0.072 | gandotinib -0.022 | tozasertib 0.031 | [4] 0.017 | ispinesib -0.038 | [5] -0.038 | [6] 0.176 | [7] 0.037 | [8] -0.071 | [9] -0.02 | tipifarnib -0.049 | mubritinib 0
active: bafetinib 1.73 | nilotinib 1.67 | dasatinib 1.37

MAGED1 isoform 2 (UniProt Q9Y5V3)
UniProt Q9Y5V3, sequence (Q9Y5V3 whole entry, looked up): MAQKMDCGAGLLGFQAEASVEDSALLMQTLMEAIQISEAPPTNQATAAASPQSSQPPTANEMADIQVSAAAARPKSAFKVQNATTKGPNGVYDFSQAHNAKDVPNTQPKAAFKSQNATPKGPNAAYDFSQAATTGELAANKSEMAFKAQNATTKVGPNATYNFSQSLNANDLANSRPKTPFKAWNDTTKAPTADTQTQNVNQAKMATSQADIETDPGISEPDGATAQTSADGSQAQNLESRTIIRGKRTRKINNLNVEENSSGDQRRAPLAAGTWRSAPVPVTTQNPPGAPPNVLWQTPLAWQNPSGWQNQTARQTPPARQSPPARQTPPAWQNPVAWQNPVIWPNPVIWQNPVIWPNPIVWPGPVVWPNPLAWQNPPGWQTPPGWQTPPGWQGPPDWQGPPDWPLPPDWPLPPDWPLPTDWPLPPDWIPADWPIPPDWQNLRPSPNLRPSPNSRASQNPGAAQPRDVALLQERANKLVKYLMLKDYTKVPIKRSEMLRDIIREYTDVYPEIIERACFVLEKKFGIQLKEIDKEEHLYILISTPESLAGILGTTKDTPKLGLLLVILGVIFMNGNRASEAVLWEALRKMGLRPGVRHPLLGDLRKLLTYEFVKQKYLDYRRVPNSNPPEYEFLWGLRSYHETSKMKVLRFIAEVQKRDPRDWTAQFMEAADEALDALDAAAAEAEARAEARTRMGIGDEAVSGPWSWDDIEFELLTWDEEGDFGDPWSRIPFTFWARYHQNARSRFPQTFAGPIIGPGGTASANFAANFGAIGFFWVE
inactive: [1] -0.012 | [2] 0.096 | [3] 0.205 | duvelisib 0.05 | [4] -0.008 | nilotinib -0.035 | [6] -0.008 | dasatinib 0.057 | [7] -0.082 | [8] 0.111 | tipifarnib -0.104

MED25 isoform 3 (UniProt Q71SY5)
inactive: [1] 0.061 | crizotinib 0.021 | [3] 0 | duvelisib 0.061 | gandotinib 0.19 | tozasertib 0.136 | [4] 0.162 | doramapimod 0.085 | ispinesib -0.018 | bafetinib 0.09 | [5] 0.217 | nilotinib -0.013 | [6] 0.003 | dasatinib -0.049 | [7] -0.09 | [8] -0.071 | [9] 0.076 | tipifarnib 0.054 | mubritinib -0.308

ILRUN (UniProt Q9H6K1)
UniProt Q9H6K1, sequence (Q9H6K1 whole entry, looked up): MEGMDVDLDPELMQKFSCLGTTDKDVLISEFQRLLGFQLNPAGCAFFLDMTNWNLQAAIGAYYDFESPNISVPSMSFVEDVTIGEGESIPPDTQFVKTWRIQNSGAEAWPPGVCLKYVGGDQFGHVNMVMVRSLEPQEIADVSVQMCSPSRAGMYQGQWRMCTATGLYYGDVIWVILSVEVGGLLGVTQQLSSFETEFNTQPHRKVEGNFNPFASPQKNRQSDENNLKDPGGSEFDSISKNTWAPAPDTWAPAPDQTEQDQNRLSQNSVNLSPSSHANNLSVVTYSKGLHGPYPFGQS
active: [7] 0.258
inactive: [1] -0.033 | crizotinib 0.115 | [2] 0.028 | [3] -0.038 | duvelisib 0.021 | tozasertib -0.087 | [4] 0.029 | doramapimod 0.005 | ispinesib 0.032 | bafetinib -0.05 | nilotinib -0.01 | [6] -0.086 | dasatinib -0.08 | [8] -0.013 | [9] -0.039 | tipifarnib -0.023 | mubritinib 0.029

METAP1D (UniProt Q6UB28)
UniProt Q6UB28, sequence (Q6UB28 whole entry, looked up): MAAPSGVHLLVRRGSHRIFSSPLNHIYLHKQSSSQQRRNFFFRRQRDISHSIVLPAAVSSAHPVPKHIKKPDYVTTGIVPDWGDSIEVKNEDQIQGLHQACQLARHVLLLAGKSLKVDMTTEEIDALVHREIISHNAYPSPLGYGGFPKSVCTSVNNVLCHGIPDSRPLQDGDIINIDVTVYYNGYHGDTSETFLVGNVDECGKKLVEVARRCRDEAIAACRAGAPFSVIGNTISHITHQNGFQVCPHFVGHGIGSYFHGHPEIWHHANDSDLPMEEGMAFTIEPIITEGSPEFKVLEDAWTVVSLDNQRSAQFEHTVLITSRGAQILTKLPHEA
inactive: [1] -0.009 | crizotinib -0.041 | [2] 0.147 | [3] -0.037 | duvelisib 0.03 | tozasertib -0.055 | [4] 0.01 | doramapimod -0.091 | ispinesib -0.032 | bafetinib -0.089 | nilotinib -0.114 | [6] 0.036 | dasatinib 0.007 | [7] 0.079 | [8] -0.034 | [9] -0.071 | tipifarnib -0.023 | mubritinib 0.028

LPGAT1 (UniProt Q92604)
inactive: [1] -0.01 | crizotinib -0.101 | [2] 0.073 | [3] 0.015 | duvelisib -0.02 | tozasertib -0.088 | [4] 0.16 | doramapimod -0.038 | ispinesib -0.237 | bafetinib -0.086 | nilotinib -0.04 | [6] -0.128 | dasatinib 0.086 | [7] 0.048 | [8] 0.055 | [9] -0.082 | tipifarnib 0.01 | mubritinib 0.067

MARK2 (UniProt E9PC69)
inactive: [1] 0.068 | crizotinib -0.323 | [2] -0.049 | [3] 0.15 | duvelisib -0.181 | tozasertib -0.263 | [4] 0.12 | doramapimod 0.119 | ispinesib -0.232 | bafetinib 0.116 | nilotinib -0.007 | [6] -0.451 | dasatinib -0.158 | [7] -0.031 | [8] -0.038 | [9] -0.088 | tipifarnib -0.215

MAPK12 (UniProt P53778)
active: [8] 0.34
inactive: [1] -0.005 | [2] 0.105 | [3] -0.106 | duvelisib -0.005 | gandotinib 0.037 | tozasertib 0.099 | [4] 0.01 | ispinesib -0.036 | bafetinib -0.037 | [5] 0.008 | nilotinib -0.054 | [6] -0.254 | dasatinib -0.079 | [7] -0.035 | [9] -0.077 | tipifarnib -0.007 | mubritinib 0.061

MAML1 (UniProt Q92585)
inactive: [1] -0.022 | crizotinib 0.074 | [2] 0.053 | [3] -0.056 | doramapimod -0.038 | ispinesib -0.006 | [8] 0.087 | [9] -0.009

MED8 isoform 2 (UniProt Q96G25)
UniProt Q96G25, sequence (Q96G25 whole entry, looked up): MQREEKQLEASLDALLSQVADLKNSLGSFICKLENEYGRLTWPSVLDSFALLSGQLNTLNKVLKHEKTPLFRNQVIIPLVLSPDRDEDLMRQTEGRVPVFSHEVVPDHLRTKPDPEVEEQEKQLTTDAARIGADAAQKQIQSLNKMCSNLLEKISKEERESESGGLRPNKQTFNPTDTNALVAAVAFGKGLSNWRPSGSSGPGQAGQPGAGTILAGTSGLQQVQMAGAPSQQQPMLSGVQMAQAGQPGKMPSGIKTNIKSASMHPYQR
inactive: [1] 0.021 | crizotinib 0.037 | [2] -0.049 | [3] -0.077 | duvelisib 0.029 | [4] -0.079 | doramapimod -0.031 | ispinesib 0.012 | bafetinib -0.026 | nilotinib 0.016 | [6] -0.015 | dasatinib 0.034 | [7] -0.171 | [8] -0.086 | [9] 0.013 | tipifarnib 0.012 | mubritinib -0.059

IMMP1L (UniProt Q96LU5)
UniProt Q96LU5, sequence (Q96LU5 whole entry, looked up): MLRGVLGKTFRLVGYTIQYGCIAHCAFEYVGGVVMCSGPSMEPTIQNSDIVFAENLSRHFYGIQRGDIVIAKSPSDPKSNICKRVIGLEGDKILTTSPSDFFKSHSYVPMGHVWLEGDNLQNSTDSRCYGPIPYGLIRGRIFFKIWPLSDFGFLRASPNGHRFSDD
inactive: [1] 0.024 | crizotinib 0.121 | [2] 0.045 | [3] -0.05 | duvelisib 0.088 | tozasertib -0.058 | [4] 0.012 | doramapimod 0.015 | ispinesib -0.063 | bafetinib -0.024 | nilotinib -0.044 | [6] 0.059 | dasatinib 0.098 | [7] 0.03 | [8] 0.068 | [9] 0.071 | tipifarnib 0.02 | mubritinib 0.048

LYN isoform 2 (UniProt P07948)
UniProt P07948, sequence (P07948 whole entry, looked up): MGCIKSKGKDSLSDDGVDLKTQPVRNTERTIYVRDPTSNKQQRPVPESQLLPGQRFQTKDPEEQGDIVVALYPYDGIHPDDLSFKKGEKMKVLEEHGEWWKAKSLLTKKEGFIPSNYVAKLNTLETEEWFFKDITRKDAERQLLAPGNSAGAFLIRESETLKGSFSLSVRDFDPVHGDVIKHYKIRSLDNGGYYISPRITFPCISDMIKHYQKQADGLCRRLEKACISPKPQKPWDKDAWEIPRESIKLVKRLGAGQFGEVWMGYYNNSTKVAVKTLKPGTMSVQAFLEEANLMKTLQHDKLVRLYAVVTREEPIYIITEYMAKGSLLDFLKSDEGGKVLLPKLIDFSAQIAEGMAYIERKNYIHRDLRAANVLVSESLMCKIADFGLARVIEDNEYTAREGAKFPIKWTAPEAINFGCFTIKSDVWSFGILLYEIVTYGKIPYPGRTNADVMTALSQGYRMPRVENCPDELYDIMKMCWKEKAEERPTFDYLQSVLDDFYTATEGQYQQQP
inactive: crizotinib -0.211 | [2] -0.281 | [3] -0.294 | doramapimod 0.159 | nilotinib -0.001 | [6] -0.418 | [7] -0.006 | [8] 0 | tipifarnib 0.075
active: [1] -0.791

LSR (UniProt M0QZL9)
inactive: [1] -0.03 | [2] 0.118

KMT2C isoform 3 (UniProt Q8NEZ4)
inactive: [1] 0.013 | [2] 0.021 | [3] 0.022 | duvelisib 0.134 | gandotinib -0.106 | tozasertib 0.063 | [4] -0.048 | ispinesib -0.235 | bafetinib -0.209 | [5] -0.041 | nilotinib -0.049 | [6] -0.093 | dasatinib 0.043 | [7] 0.001 | [8] 0.094 | [9] -0.215 | mubritinib 0.083
